Six1-Eya2 inh – qHTS Assay for Inhibitors of the Six1/Eya2 Interaction; AlphaScreen GST-Six1/His-Eya2 binding, biochemical; active compounds read low; actives 0.56% (n = 360,000); activity change, % (test concentration not listed)
Target sequence (O00167 whole entry, looked up): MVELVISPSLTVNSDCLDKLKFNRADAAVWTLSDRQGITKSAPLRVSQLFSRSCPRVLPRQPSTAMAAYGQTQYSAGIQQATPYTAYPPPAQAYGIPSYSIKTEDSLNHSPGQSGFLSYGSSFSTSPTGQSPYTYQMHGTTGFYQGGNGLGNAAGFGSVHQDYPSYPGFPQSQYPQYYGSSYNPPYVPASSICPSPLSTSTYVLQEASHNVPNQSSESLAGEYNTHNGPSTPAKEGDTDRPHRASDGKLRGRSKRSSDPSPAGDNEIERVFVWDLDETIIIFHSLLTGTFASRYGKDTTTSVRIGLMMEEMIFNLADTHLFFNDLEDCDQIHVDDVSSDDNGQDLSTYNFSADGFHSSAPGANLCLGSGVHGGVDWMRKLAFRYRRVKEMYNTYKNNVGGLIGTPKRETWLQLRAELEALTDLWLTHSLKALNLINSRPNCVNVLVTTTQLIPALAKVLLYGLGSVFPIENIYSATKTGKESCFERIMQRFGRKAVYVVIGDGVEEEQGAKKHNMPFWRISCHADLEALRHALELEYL
Target sequence (Q15475 whole entry, looked up): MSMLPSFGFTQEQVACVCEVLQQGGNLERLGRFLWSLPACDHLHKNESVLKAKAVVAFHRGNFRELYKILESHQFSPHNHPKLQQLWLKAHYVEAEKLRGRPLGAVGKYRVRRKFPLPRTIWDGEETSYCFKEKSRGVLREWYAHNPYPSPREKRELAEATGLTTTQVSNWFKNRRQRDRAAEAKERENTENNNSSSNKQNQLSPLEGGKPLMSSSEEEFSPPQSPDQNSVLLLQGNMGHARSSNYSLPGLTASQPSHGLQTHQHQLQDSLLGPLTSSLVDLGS
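Homogeneous AlphaScreen proximity assay pairing GST-Six1 with His-tagged Eya2 (added as 5X mix: 250 nM and 500 nM) in 50 mM Tris pH 8.0, 300 mM NaCl, 1 mM TCEP. Glutathione donor and nickel acceptor beads; 1 h, 37 °C, dark.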
CCT modulator – High-Throughput Screening for Modulators of Cytosolic Chaperonin Activity; purified chaperonin ATPase assay, HTRF ADP detection, 30 min; activity change, % (no concentration beside the values), hits read low; actives 0.3% (n = 360,000); in the data active = activity change below about -30%
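ATPase activity: ADP formed was measured by HTRF Transcreener (665/615 nm ratio) after 30 min at 37 deg C with 10 uM ATP. Compounds screened at one 76 uM concentration against 40 or 20 nM TRiC in Tris pH 7.4/KCl/MgCl2/DTT buffer.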
Akt phos inh – HTS Assay for Inhibitors of Akt Phophorylation: Primary Screen; activity change, % for hits at 50 µM; actives 0.32% (n = 360,000); AID 651550, 2012; Neuro2A IGF-stimulated pAkt S473 HTRF, 20 min; active compounds read low; in the data active = activity change below about -80%; inconclusive = mostly about -51% to -80%
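Neuro2A cells in DMEM with 0.5% FBS, overnight at 37 deg C, given compound at single 50 µM final, then IGF (6 nM final) for 20 min at 37 deg C. Lysed; phospho-Akt Ser473 by HTRF after 24 h, 665/615 ratio.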
CtBP-E1A inh – qHTS Assay for Inhibitors of the CtBP/E1A Interaction. CtBP / adenovirus E1A interaction (AlphaScreen). AlphaScreen GST-E1A/His-CtBP binding, 1536-well; active compounds read low. activity change, % (test concentration not listed). actives 0.49% (n = 340,000)
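Steps: dispense buffer (Tris pH 8.0, NaCl 300 mM, TCEP 1 mM, BSA, Tween 20); add 5X protein mix (GST-E1A, His-CtBP, 125 nM each); pin 23 nL compound; 2 h at 37 °C, dark; add 5X beads (50 ug/mL); 1 h; read.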
A number is an active result. Most compounds without a hit are left out; they make up all but 1.2% or so of the library. Rule as the data show it, unless noted: active = activity change below about -65%; inconclusive = mostly about -30% to -63%; inactive = weaker than that.

For CC1CCCN(C(=O)c2ccncc2)C1 (stereo not given) the results were Six1-Eya2 inh inactive, CCT modulator inactive, Akt phos inh inactive and CtBP-E1A inh inactive.
Screening CCCCn1c(CN2CCN(C)CC2)nc2ccccc21 returned Six1-Eya2 inh inactive, CCT modulator inactive, Akt phos inh -116.0% and CtBP-E1A inh inactive.
OCC[C@@H]1C[C@H](O)[C@@H](O)[C@]2(OCCc3ccccc32)O1 was read as Six1-Eya2 inh -83, CCT modulator inactive, Akt phos inh inactive and CtBP-E1A inh inactive.
Screening O=C(CCC(=O)OCCCC(F)(F)C(F)(F)F)NC1CCCCC1 returned Six1-Eya2 inh inactive, CCT modulator inactive, Akt phos inh inactive and CtBP-E1A inh inactive.
For CC(C)CCNC(=O)Cc1ccc(Nc2nc(=S)[nH]c3ccccc23)cc1 the results were Six1-Eya2 inh -86, CCT modulator inactive, Akt phos inh inactive and CtBP-E1A inh inactive.
`N#Cc1ccc(NC(=O)COC(=O)c2cccnc2Cl)cc1` gave Six1-Eya2 inh inactive, CCT modulator inactive, Akt phos inh inactive and CtBP-E1A inh inactive.
`CCS(=O)(=O)N1Cc2ccccc2CC1C(=O)Nc1cccc(OC)c1` (stereo not given) gave Six1-Eya2 inh inactive, CCT modulator -49, Akt phos inh inactive and CtBP-E1A inh inactive.
For c1ccc(-c2nc(N3CCCCCC3)c3ccccc3n2)nc1 the results were Six1-Eya2 inh -75, CCT modulator inactive, Akt phos inh inactive and CtBP-E1A inh -73.
For Cc1csc(SCCn2c(N3CCN(c4ccccc4)CC3)nc3c2c(=O)[nH]c(=O)n3C)n1 the results were Six1-Eya2 inh inactive, CCT modulator inactive, Akt phos inh inactive and CtBP-E1A inh inactive.
`CCOC(=O)C(Sc1nnc2c3ccccc3n(CC)c2n1)C(=O)OCC` gave Six1-Eya2 inh inconclusive, CCT modulator inactive and CtBP-E1A inh -71.8.
For CC1=C(C(=O)OCc2cc(C)on2)N2C(=O)[C@@H](NC(=O)OCc3cc(C)on3)[C@H]2SC1 the results were Six1-Eya2 inh inactive, CCT modulator inactive, Akt phos inh inactive and CtBP-E1A inh inactive.
For O=C(NCc1ccccc1)C(c1ccccc1)n1c(-c2ccccn2)nc2ccccc21 (stereo not given) the results were Six1-Eya2 inh inactive, Akt phos inh inactive and CtBP-E1A inh inactive.
For O=C1c2cccc3cccc(c23)C(=O)N1OS(=O)(=O)c1ccccc1 the results were Six1-Eya2 inh -70.9, CCT modulator inactive and CtBP-E1A inh inactive.
Screening OCC[C@@H]1C[C@H](O)[C@@H](O)[C@@]2(OCCc3ccccc32)O1 returned Six1-Eya2 inh inactive, CCT modulator inactive, Akt phos inh inactive and CtBP-E1A inh inactive.
For Cc1cccn2c(Nc3ccccc3)c(-c3ccccn3)nc12 the results were Six1-Eya2 inh inactive, CCT modulator inactive, Akt phos inh inactive and CtBP-E1A inh inactive.
CN(CC(=O)Nc1ccccc1Cl)C1CCS(=O)(=O)C1 (stereo not given) was read as Six1-Eya2 inh inactive, CCT modulator inactive and Akt phos inh inactive.
`O=C(CNS(=O)(=O)c1ccc(Br)cc1)Nc1ccc2c(c1)OCCO2` gave Six1-Eya2 inh inactive, CCT modulator inactive, Akt phos inh inactive and CtBP-E1A inh inactive.
Screening COc1cccc(/C=C/C(=O)OCC(=O)c2c[nH]c3ccccc23)c1 returned Six1-Eya2 inh inactive, CCT modulator inactive, Akt phos inh inactive and CtBP-E1A inh -78.
`CCCCCOCC1CC(C/C(C)=N/NC(N)=O)(C(=O)OCC)C(=O)O1` (stereo not given) gave Six1-Eya2 inh inactive, CCT modulator -41.2 and Akt phos inh inactive.
For CCOC(=O)c1ccc(Nc2nc(C(=O)OCC)nc3ccccc23)cc1 the results were Six1-Eya2 inh -79, CCT modulator inactive, Akt phos inh inactive and CtBP-E1A inh -90.
Screening COc1ccccc1CNC(=O)CCNS(=O)(=O)/C=C/c1ccc(C)cc1 returned Six1-Eya2 inh inactive, CCT modulator inactive, Akt phos inh inactive and CtBP-E1A inh inactive.
`Oc1oc(-c2ccccc2)nc1C=Nc1ccccc1` gave Six1-Eya2 inh inactive, CCT modulator inactive, Akt phos inh inactive and CtBP-E1A inh inactive.
For CC(C)(C)[C@H]1COC(=O)CCCC/C=C\C[C@H](CC(=O)NCCO)C(=O)N1 the results were Six1-Eya2 inh inactive, CCT modulator inactive, Akt phos inh inactive and CtBP-E1A inh inactive.
`COc1c(F)c(F)c(C(=O)O)c(Nc2ccccc2)c1F` gave Six1-Eya2 inh inactive, CCT modulator -78.3, Akt phos inh inactive and CtBP-E1A inh inactive.
For CCCCC(=O)NC(c1ccc(Cl)cc1)c1ccc2cccnc2c1O (stereo not given) the results were Six1-Eya2 inh inconclusive, CCT modulator inactive, Akt phos inh inactive and CtBP-E1A inh inconclusive.
COc1ccc(Oc2nc(-c3ccncc3)nc3ccccc23)cc1 was read as Six1-Eya2 inh inactive, CCT modulator inactive, Akt phos inh inactive and CtBP-E1A inh inactive.
COc1ccc(C(NC(C)=O)c2ccc3cccnc3c2O)c(OC)c1 (stereo not given) was read as Six1-Eya2 inh inconclusive, CCT modulator inactive, Akt phos inh inactive and CtBP-E1A inh inconclusive.
Screening c1ccc(C2=Nn3c(nnc3-c3cccnc3)SC2)cc1 returned Six1-Eya2 inh inactive, CCT modulator inactive, Akt phos inh inactive and CtBP-E1A inh inactive.
CC(C)C(=O)NC(Nc1cccc2cccnc12)C(Cl)(Cl)Cl (stereo not given) was read as Six1-Eya2 inh inactive, CCT modulator inactive, Akt phos inh inactive and CtBP-E1A inh inactive.
CCOC(=O)c1c(C)oc2c1c(C=NCc1ccccn1)c(O)c1ccccc12 was read as Six1-Eya2 inh -75.3, CCT modulator inactive, Akt phos inh inactive and CtBP-E1A inh inactive.
Cc1ccc(C(=O)COC(=O)CSc2cccc3cccnc23)c(C)c1 was read as Six1-Eya2 inh inactive, CCT modulator inactive, Akt phos inh inactive and CtBP-E1A inh -77.
`Cc1ccc(C(=O)N2CCN(c3ccc(F)cc3)CC2)cc1S(=O)(=O)N1CCCCC1` gave Six1-Eya2 inh inactive, CCT modulator inactive, Akt phos inh inactive and CtBP-E1A inh inactive.
Screening CCOc1ccc(-c2noc(CCC(=O)NCCc3ccccc3)n2)cc1OC returned Six1-Eya2 inh inactive, CCT modulator inactive, Akt phos inh inactive and CtBP-E1A inh -65.
`Cc1cccc(N=Nc2c(C)c(C#N)c(O)[nH]c2=O)c1` gave Six1-Eya2 inh inactive, CCT modulator inactive, Akt phos inh inactive and CtBP-E1A inh inactive.
For CC1(C)N([O-])C(c2cccs2)=C[N+]1=O the results were Six1-Eya2 inh inactive, CCT modulator inactive, Akt phos inh -124% and CtBP-E1A inh inactive.
Screening O=C(N/N=C/C(Cl)=C\c1ccccc1)c1ccco1 returned Six1-Eya2 inh inactive, CCT modulator inactive, Akt phos inh inactive and CtBP-E1A inh -77.2.

Bioassay records as filed in PubChem BioAssay.
